Experimental findings from article PMC7826789 (International Journal of Molecular Sciences, 2021) are described below.

Details in all cases: Compound Concentration (nM):1000
The subject of assay [1] is MET(Y1235D).
For assay [2], the system named is MET.
Assay [3] relates to T1, MINK.
T1 construct: gene MINK1

Assay [4] deals with T2, MKK7.
T2 construct: gene MAP2K7

In assay [5] the test system is MKNK1.
In assay [6] the test system is MKNK2.
Assay [7] has as its system T3, MLCK.
T3 construct: gene MYLK3

Assay [8] has as its system T4, MLK1.
T4 construct: gene MAP3K9

Assay [9] relates to T5, MLK2.
T5 construct: gene MAP3K10

In assay [10] the test system is T6, MLK3.
T6 construct: gene MAP3K11
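Also: KINOMEscan scanMAX binding as percent activity remaining versus control; lower means stronger binding.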

`Cc1cc(O)cc(C)c1/C=C/c1cncc(C(N)=O)c1` [GW435821X]: the “Percent Control” value in [1] is 100%; in assay [2], 100%; in [3] it was 87%; in assay [4], 100%; in [5] it was 69%; in assay [6], 31%. The “Percent Control” value worked out at 100% in [7], 100% in assay [8], 56% in assay [9] and 100% in assay [10].

As for `CCn1c(-c2nonc2N)nc2c(C#CC(C)(C)O)nc(OCCNC)cc21.Cl` [GSK949675], the “Percent Control” value is 100% in assay [1]; 97% in [2]; 100% in assay [3]; 100% in [4]; 98% in assay [5]; 100% in assay [6]. Also, the “Percent Control” value in assay [7], in assay [8], in assay [9] and in [10] was 100% throughout.

For the compound `NS(=O)(=O)c1ccc(N/N=C2\C(=O)Nc3ccc(Cl)cc32)cc1` [GW280670X], the “Percent Control” value in assay [1] was 100%; in assay [2], 100%; in assay [3], 25%; in assay [4], 100%; in [5], 100%; in assay [6], 100%. The “Percent Control” value in [7] is listed as 85%; in assay [8], 100%; in assay [9], 98%; in [10], 96%.

As for `Cl.O=S1CCN(Cc2ccc(-c3ccc4ncnc(Nc5ccc(OCc6ccccc6)c(F)c5)c4c3)o2)CC1` [GW576924A], the “Percent Control” value is 100% in assay [1]; 100% in assay [2]; 89% in [3]; 51% in [4]; 82% in assay [5]; 100% in assay [6]. In addition, the “Percent Control” value in assay [7], in assay [8], in assay [9] and in assay [10] was 100% in each case.

For `CCS(=O)(=O)c1ccc(OC)c(Nc2ncc(-c3cccc(F)c3)o2)c1` [GW621970X], the “Percent Control” value in [1] is 100%; in assay [2], 100%; in assay [3], 72%; in assay [4] it was 100%; in assay [5], 70%; in assay [6], 100%. Besides, the “Percent Control” value in assay [7] was 100%; in assay [8], 100%; in [9], 95%; in assay [10], 100%.

For the compound `COc1cc(N2CCN(C(C)C)CC2)ccc1Nc1nc(Nc2ccc(F)cc2C(=O)NC[C@@H](O)CO)c2cc[nH]c2n1` [GSK1392956A], the “Percent Control” value was 100% in assay [1]; 100% in assay [2]; 80% in assay [3]; 100% in [4]; 61% in [5]; 97% in assay [6]. For the same compound, the “Percent Control” value is 96% in assay [7], 100% in assay [8], 100% in assay [9] and 100% in assay [10].

As to `C/C(Nc1ccc(S(N)(=O)=O)cc1)=C1/C(=O)Nc2ccccc21` [GW335962X], the “Percent Control” value in [1] was 100%; in assay [2], 72%; in [3] it was 2.8%; in assay [4], 91%; in assay [5], 74%; in assay [6] it was 100%. For the same compound, the “Percent Control” value in assay [7] is 69%; in assay [8], 77%; in assay [9], 75%; in [10], 98%.

`CCc1ccc(Oc2nccc(-c3c(-c4ccc(F)cc4)ncn3C3CCNCC3)n2)cc1` [SB-242719]: the “Percent Control” value in assay [1] is 100%; in assay [2] it was 93%; in assay [3], 36%; in assay [4] it was 90%; in assay [5], 83%; in assay [6], 100%. In addition, the “Percent Control” value in assay [7] turned out to be 76%; in assay [8] it was 85%; in assay [9] it was 100%; in [10] it was 71%.

`COc1ccc2cc(-c3c(-c4ccncc4)nc(-c4ccc(S(C)(=O)=O)cc4C)n3C)ccc2c1` [SB-633825]: the “Percent Control” value in assay [1] was 100%; in assay [2] it was 80%; in assay [3], 43%; in assay [4], 89%; in [5], 66%; in [6] it was 73%. In addition, the “Percent Control” value is given as 90% in assay [7], 63% in [8], 79% in assay [9] and 82% in [10].

As for `COc1cc2ncn(-c3cc(O[C@H](C)c4ccccc4Cl)c(C(N)=O)s3)c2cc1OC` [GSK237701A], the “Percent Control” value in [1] was 71%; in assay [2] it was 78%; in [3], 55%; in assay [4], 97%; in assay [5], 73%; in assay [6], 77%. In addition, the “Percent Control” value in [7] was found to be 97%; in assay [8], 64%; in assay [9], 95%; in assay [10] it was 92%.

Take `Cl.O=C(O[C@H]1CN[C@H](C#Cc2cc3ncnc(Nc4ccc5c(cnn5Cc5ccccc5)c4)c3s2)C1)N1CCOCC1` [GSK200398A]: the “Percent Control” value is 100% in assay [1]; 100% in assay [2]; 98% in assay [3]; 75% in [4]; 70% in [5]; 47% in assay [6]. The “Percent Control” value in assay [7] is 100%; in [8] it was 100%; in assay [9], 100%; in assay [10] it was 92%.

Regarding `CN1CCN(C(=O)c2ccc(NC(=O)Nc3ccc(N(C)c4ccnc(Nc5ccc(CS(C)(=O)=O)cc5)n4)cc3)cc2)CC1.Cl` [GW830263A], the “Percent Control” value in assay [1] was 4.4%; in [2], 8.8%; in assay [3], 18%; in [4], 95%; in assay [5] it was 65%; in assay [6], 4.2%. For the same compound, the “Percent Control” value in assay [7] is recorded as 86%; in assay [8], 86%; in assay [9], 82%; in assay [10], 91%.

Turning to `CC(C)COC(=O)c1ccc2c(c1)/C(=C/Nc1ccc(S(N)(=O)=O)cc1)C(=O)N2` [GW416981X], the “Percent Control” value in assay [1] is 94%; in [2] it was 100%; in [3], 37%; in assay [4], 100%; in assay [5], 100%; in assay [6] it was 100%. The “Percent Control” value in assay [7] is 100%; in assay [8], 100%; in [9], 96%; in assay [10], 100%.

On to `NS(=O)(=O)c1ccc(N/N=C2\C(=O)Nc3ccc(C(=O)NCc4ccncc4)cc32)cc1` [GW300657X], for which the “Percent Control” value in [1] was 91%; in [2], 100%; in assay [3] it was 34%; in assay [4], 93%; in [5], 56%; in [6] it was 78%. The “Percent Control” value was 45% in [7], 89% in [8], 99% in assay [9] and 100% in [10].
